rCAG binder-1 = binders of r(CAG) RNA repeats, primary screen, biochemical, fluorescence; actives 1.3% (n = 370,000); inhibition, % at 3 µM; r(CAG) RNA repeat, TO-PRO-1 dye displacement fluorescence; AID 651821, 2012;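 active = inhibition above the plate cutoff, the mean of all test compounds on that plate plus 3 SD, cut at about 35% in these data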;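 also: 0% = DMSO alone and 100% = 100 µM mitoxantrone as full dye displacement; higher means more dye released from RNA so lower well fluorescence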
ABHD5 PLIN5 PPI = ABHD5-PLIN5 interaction inhibitors, primary screen, cell lysate, split luciferase complementation, luminescence; inhibition, % at 4 µM; AID 602281, 2012; actives 0.78% (n = 360,000); Split G. princeps luciferase complementation, 4 h; Perilipin-5 (Homo sapiens) + 1-acylglycerol-3-phosphate O-acyltransferase ABHD5 (Homo …;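 active = inhibition above the mean inhibition across every tested compound plus 3 SD, cut at about 22% in these data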;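 also: 0% = DMSO only wells and the 100% control is not disclosed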
ALR inh = inhibitors of human ALR sulfhydryl oxidase, primary screen, biochemical, H2O2 detection, HRP-luminol luminescence, single point | FAD-linked sulfhydryl oxidase ALR (Homo sapiens), P55789 | purified ALR, DTT oxidation | inhibition, % (no concentration beside the values) | actives 3.8% (n = 290,000) | AID 485317, 2010;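 active = mean replicate inhibition above about 79%, with every replicate also reaching it, limit read from the data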
Rtt109 Vps75 = inhibitors of C. albicans Rtt109/Vps75 HAT, primary screen, biochemical, ThioGlo CoA-SH fluorescence, plate reader; actives 0.16% (n = 330,000); AID 540336, 2011; inhibition, % at 34.9 µM; purified Rtt109/Vps75, 4 h; Histone acetyltransferase RTT109 (Candida albicans (strain SC5314 / ATCC MYA-2876)), …;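 active = inhibition of at least 50% in every replicate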
Target sequence (Q5AAJ8 whole entry, looked up): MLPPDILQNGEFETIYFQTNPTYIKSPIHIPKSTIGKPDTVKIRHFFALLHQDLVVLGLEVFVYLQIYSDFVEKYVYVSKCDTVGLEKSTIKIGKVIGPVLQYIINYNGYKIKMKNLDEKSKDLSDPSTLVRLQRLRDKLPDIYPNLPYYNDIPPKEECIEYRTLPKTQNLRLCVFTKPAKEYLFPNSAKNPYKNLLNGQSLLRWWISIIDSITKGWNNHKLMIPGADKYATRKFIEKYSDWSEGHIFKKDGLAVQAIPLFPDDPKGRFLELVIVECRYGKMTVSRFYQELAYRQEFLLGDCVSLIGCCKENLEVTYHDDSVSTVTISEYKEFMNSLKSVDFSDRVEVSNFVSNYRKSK
LANA-H2B inh = blockers of LANA interaction with H2A/H2B – biochemical, FP readout, HTS, primary screen; Protein LANA1 (Human herpesvirus 8 type P (isolate GK18)), Q9QR71; cell-free LANA-H2A/H2B peptide, fluorescence polarization; inhibition, % (no concentration beside the values); actives 0.6% (n = 320,000); in the data active = inhibition mostly above about 10%, no sharp cut-off; inactive = mostly below about 6.7%
PRMT1 inh = PRMT1 methyltransferase inhibitors, primary screen, biochemical, fluorescence polarization | actives 1.3% (n = 370,000) | recombinant PRMT1, activity-based probe fluorescence polarization | inhibition, % at 2.79 µM;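 active = inhibition above about 21% made by adding two undisclosed values, limit read from the data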
rCAG binder conf = small molecules binding CAG repeat RNA – biochemical, fluorescence, confirmation | r(CAG) RNA repeat, TO-PRO-1 dye displacement fluorescence | inhibition, % at 3 µM | actives 70% (n = 4,300) | shares compounds with rCAG binder-1;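 active = inhibition above a per-plate cutoff, the mean inhibition of sample wells plus 3 SD, cut at about 35% in these data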;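 also: loss of TO-PRO-1 fluorescence as compound displaces dye from 1x1 AA loop RNA; 0% = DMSO only wells and 100% = 100 µM mitoxantrone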
dCAG dye counter = displacement of TO-PRO-1 from CAG DNA duplex, counter-screen for rCAG RNA repeat binder project, biochemical, fluorescence, TO-PRO-1 dye, d(CAG) DNA oligo; shares compounds with rCAG binder-1; d(CAG) DNA oligo TO-PRO-1 dye displacement; inhibition, % at 3 µM; actives 94% (n = 4,300); AID 652068, 2013;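 active = inhibition above its plate's cutoff, the mean test-well inhibition plus 3 SD, cut at about 4.8% in these data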;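 also: 0% = DNA dye mix with DMSO and 100% = 100 µM mitoxantrone; hits displace the dye from DNA and so lower well fluorescence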
DNA CAG DR = inhibitors of DNA CAG/GTC TO-PRO-1 complex, dose response, counter-screen for rCAG RNA repeat binder project, biochemical, fluorescence, TO-PRO-1 dye. shares compounds with rCAG binder-1. DNA CAG/GTC duplex TO-PRO-1 dye displacement fluorescence. IC50, µM. actives 20% (n = 250); in the data active = IC50 below about 10 µM
dCAG DNA bind = TO-PRO-1 dye complex inhibitors on d(CAG) DNA, dose response, counter-screen, biochemical, fluorescence, late stage. shares compounds with rCAG binder-1. d(CAG) DNA duplex TO-PRO-1 dye displacement. IC50, µM. actives 80% (n = 30). AID 720649, 2013
rCAG binder-2 = molecules binding r(CAG) RNA repeats, late stage dose response, late-stage follow-up, biochemical, fluorescence, dose response, powder samples | r(CAG) RNA TO-PRO-1 dye displacement | AID 720651, 2013 | IC50, µM | shares compounds with rCAG binder-1 | actives 100% (n = 30)
Starred values were filed as active, the others as inactive. Sampled rows, rich in hits. Any-hit rate of the full collection: about 5.9%. Unless noted, no rule for the calls is given here.

Screening CCCCNC(=O)c1nc(-c2cccs2)oc1-c1ccc(Cl)cc1 returned rCAG binder-1 0.6, ABHD5 PLIN5 PPI -9.1 and PRMT1 inh 3.0.
CCc1nc(SCC(=O)Nc2cc(C)ccc2OC)c2c(C)c(C)sc2n1 was read as rCAG binder-1 34.9*, ABHD5 PLIN5 PPI 2.6, Rtt109 Vps75 0.3, LANA-H2B inh -1.6, PRMT1 inh 2.3, rCAG binder conf 4.0 and dCAG dye counter 1.7.
Cc1cccc(N/N=C/c2ccc(O)c(O)c2O)c1 was read as rCAG binder-1 43.1*, ABHD5 PLIN5 PPI -12.8, ALR inh 79.3*, Rtt109 Vps75 45.3, LANA-H2B inh 5.2, PRMT1 inh 32.9*, rCAG binder conf 43.4* and dCAG dye counter 15.6*.
Screening O=c1cc(-c2ccc(O)c(O)c2)oc2ccc3ccccc3c12 returned rCAG binder-1 40.8*, ABHD5 PLIN5 PPI 1.7, Rtt109 Vps75 4.4, PRMT1 inh 4.8, rCAG binder conf 59.3* and dCAG dye counter 28.5*.
Cn1c(=O)c2c(ncn2CC(=O)Nc2nnc(Cc3ccccc3)s2)n(C)c1=O was read as rCAG binder-1 6.0, ABHD5 PLIN5 PPI 0.6, ALR inh 1.3, Rtt109 Vps75 6.7, LANA-H2B inh -3.3 and PRMT1 inh -0.9.
For CCC(=O)Nc1ccc(S(=O)(=O)Nc2nccs2)cc1 the results were rCAG binder-1 4.8, ABHD5 PLIN5 PPI -5.8, ALR inh -0.4, Rtt109 Vps75 -0.5, LANA-H2B inh 0.6 and PRMT1 inh 1.3.
Cc1ccc(N/N=C(/Sc2nnnn2-c2ccccc2)C(=O)c2ccccc2)cc1 was read as rCAG binder-1 67.8*, ABHD5 PLIN5 PPI -13.1, ALR inh 7.7, Rtt109 Vps75 7.4, LANA-H2B inh 5.3, PRMT1 inh 11.0, rCAG binder conf 53.0*, dCAG dye counter 21.1* and DNA CAG DR inactive.
`O=C(Nc1ccc(F)cc1)Nc1nnc(COc2ccccc2F)s1` gave rCAG binder-1 62.5*, ABHD5 PLIN5 PPI -6.5, ALR inh -1.6, Rtt109 Vps75 -7.2, LANA-H2B inh -5.1, PRMT1 inh -0.7, rCAG binder conf 38.3* and dCAG dye counter 26.5*.

Screening results as filed in PubChem BioAssay.
